Hit rate of the full screen: of about 360,000 compounds, about 7,500 (2.1%) were called active. About 8% were inconclusive and are not listed. Calls follow the shape of the dose curve; as a rule, active = well fitted cell-killing curve with a large enough effect; inconclusive = small, poorly fitted or top-dose-only effect, or effect the other way, or another doubt; inactive = no such curve, though single readings can be large or run the other way. Many of the other results were omitted from the sample, so actives are more common in it than they were.
Assay: qHTS for induction of synthetic lethality in tumor cells producing 2HG: qHTS for the HT-1080-IDH1KD cell line
Conditions: HT-1080 IDH1 knockdown viability, ATP luminescence, 48 h; series mostly up to 46.1 µM; activity, negative = toxicity: at the top concentration
Text: Unbiased genomic sequencing for 22 glioma genomes found recurrent mutation of IDH1 on chromosome 2q33, a gene encoding the cytosolic isoform of IIDH1 associated with the tri-carboxylic acid cycle (TCA) that catalyzes the oxidative decarboxylation of isocitrate, yielding alpha-ketoglutarate and CO2 via NADP+ to NADPH conversion. Subsequent studies confirmed the recurrent IDH mutations in up to 70% of secondary gliomas and in 10% of AML cases. In addition, the somatic mutation of cancer-associated IDH1 is a point mutation resulting in various amino-acid substituents at Arginine132 (IDH1 R132), a key residue found in the enzyme's active site that when mutated, results in the loss-of-function in metabolizing isocitrate but confers a gain-of-function to produce the oncometabolite 2-hydroxyglutarate (2HG). This in effect defines IDH1 as an oncogene and provides an extraordinary opportunity to discover chemical probes against mutant IDH1 that may translate into much needed new therapies for glioma and AML patients.
This assay aims to perform a synthetic-lethal screen for chemical probes specific for 2HG-producing tumor cells using matched paired cell lines (1) HT-1080-NT fibrosarcoma cell line that overproduces 2HG and (2) HT-1080-IDH1KD cell line which has IDH1 expression knocked-down. Desirable compounds are toxic to the NT fibrosarcoma cell line but not to the IDH1KD cell line. The data in this AID corresponds to the results of the qHTS against the HT-1080 IDH1KD cell line.
[1] Dang L, Jin S, Su SM. IDH mutations in glioma and acute myeloid leukemia. Trends of Mol Med. 2010; 16(9): 387-97.
[2] Dang L et al. Cancer-associated IDH1 mutations produce 2-hydroxyglutarate. Nature. 2010; 465(7300):966.
Molecular Libraries Probe Production Centers Network [MLPCN]
NIH Chemical Genomics Center [NCGC]
Assay Submitter (PI): Lenny Dang Ph.D., Agios Pharmaceuticals
Suspensions of trypsinized HT-1080-IDH1KD cells were dispensed into white, tissue culture-treated, solid 1536-well plates at 5uL/well (750 cells/well final concentration) in RPMI medium supplemented with 5% FBS. Plates were incubated at 37 degrees C for 2 hours, after which 23 nL of compounds or DMSO were delivered to each well using a pin tool. Plates were then incubated at 37 degrees C for an additional 48 hours. CellTiter-Glo viability reagent (Promega) was dispensed into wells (2.5uL/well) and incubated at room temperature for 10 minutes. The plates were measured on a PerkinElmer ViewLux plate reader for luminescent signal (clear filter, 1 sec exp.). DMSO-treated control wells and media-only (no cells) control wells were used to normalize %Activity of identified toxic compounds; DMSO-treated wells corresponded to 0%Activity (100% viability), while media-only controls were used to normalize 100%Activity (0% viability). To minimize variability between cell lines, both HT-1080-NT and HT-1080-IDH1KD lines were dispensed and treated with identical compound series in single batches.
Concentration-response curves were fitted to the signals arising from the resulting luminescence. The concentration-effect curves were then classified based on curve quality (r2), response magnitude and degree of measured activity, and compounds were subsequently categorized based on their curve class.
Potency is read from the fitted curve at half-maximal effect.

SMILES	Potency	activity, negative = toxicity
CC(=O)N/N=C(\C)c1ccc(Br)cc1Br	–	0.294% (inactive)
O=C(NCCOc1ccccc1Cl)C(=O)Nc1ccccc1	–	-23.8% (inactive)
C[C@@H]1CN([C@@H](C)CO)C(=O)c2cc(NS(C)(=O)=O)ccc2O[C@@H](C)CCCCO[C@H]1CN(C)C(=O)Nc1ccc2c(c1)OCO2	–	-1.65% (inactive)
O=C(Nc1ccccc1)c1ccccc1OCc1ccccc1	–	21% (inactive)
Clc1cccc(N=C2NN=C(c3ccc4c(c3)OCCO4)CS2)c1	7.94 µM (active)	–
O=C(COC(=O)/C=C/c1ccc(Cl)cc1)NC1CCS(=O)(=O)C1 (configuration not stated)	–	-4.55% (inactive)
Cc1ccc(C(=O)Nc2nc3ccc(Cl)cc3s2)o1	–	-6.86% (inactive)
CC(=O)Nc1cccc(Nc2ccc(C#N)cc2)c1	–	0.812% (inactive)
CCCOC(=O)c1[nH]c2c(c1C)C(=O)CC(c1cccs1)C2 (configuration not stated)	0.651 µM (active)	–
COc1ccc(CCNC(=S)N2CCN(S(=O)(=O)c3ccc(Cl)cc3)CC2)cc1	–	-13.5% (inactive)
CS(=O)(=O)Nc1ccc(C2=NN(S(C)(=O)=O)C(c3cccs3)C2)cc1 (configuration not stated)	–	10.5% (inactive)
Cc1nc(C(F)(F)F)ccc1C(=O)N1CCC1(C)C(=O)NS(=O)(=O)c1ccccc1 (configuration not stated)	–	6.16% (inactive)
O=C(NNC(=O)c1ccc(Cl)cc1Cl)c1cccs1	–	1.43% (inactive)
COc1ccc(-c2cc(NC=O)c3ncc(-c4ccccc4)n3c2)cc1OC	16.4 µM (active)	–
CC(C)Cc1ccc(-c2cc3nc(NCc4cccc(Cl)c4)ccn3n2)cc1	20.6 µM (active)	–
COc1ccccc1-n1nnnc1S(=O)(=O)Cc1ccc(Cl)cc1	16.4 µM (active)	–
CN1CCN(C(=O)c2ccc(-c3cc4nc(NCc5cccnc5)n(C)c(=O)c4s3)cc2)CC1	–	-0.409% (inactive)
CC(C)(C)c1ccc(C(=O)NCCn2c(N)c(C#N)c3nc4ccccc4nc32)cc1	16.4 µM (active)	–
CN(c1ccccc1)S(=O)(=O)c1ccc(Cl)c(C(=O)OCC(=O)NCc2ccco2)c1	–	2.81% (inactive)
CC1CN(C(=O)c2cccc(NS(=O)(=O)c3ccc(Br)cc3)c2)CC(C)O1 (configuration not stated)	–	-2.09% (inactive)
CNC(=O)C[C@H]1C(=O)N(Cc2ccccc2)C[C@@H]1CSC	–	4.17% (inactive)

SMILES	Potency	activity, negative = toxicity
C=CCOc1cccc(C2C(C(=O)c3ccc(C)o3)=C(O)C(=O)N2CCN2CCOCC2)c1 (configuration not stated)	–	-1.37% (inactive)
COC(=O)Nc1nc2ccc(Sc3ccccc3)cc2[nH]1	0.82 µM (active)	–
CC1(C)OC(=O)C2=C(C[C@@H](C3CC3)O[C@H]2c2ccc(Cl)cc2)O1	–	6.54% (inactive)
Cc1ccc(S(=O)(=O)Nc2nc(N)n(-c3ccccc3)n2)cc1	–	20.1% (inactive)
N=C1C(c2nc3ccccc3s2)=C(O)CN1NC(=O)c1ccc([N+](=O)[O-])cc1	20.6 µM (active)	–
C=CCOc1ccccc1CNn1c(C)n[nH]c1=S	–	0.246% (inactive)
CC1CC(C)CN(CCOc2cccc3ccccc23)C1 (configuration not stated)	–	-7.97% (inactive)
CCOc1ccc(NC(=O)c2cc(C)nc3ccccc23)cc1	–	15.6% (inactive)
O=C1NC[C@H](CCCCN2C[C@H](Cc3ccc(O)cc3)N(CC3CCCCC3)C(=O)C2=O)N(CCc2ccccc2)C1=O	–	8.08% (inactive)
CCOC(=O)Cc1ncccc1C(=O)Nc1ccc(OC)cc1	–	-0.0069% (inactive)
CC(C)CC1C(=O)N(Cc2cn(CC3CCCCC3)nn2)CCS(=O)(=O)N1Cc1ccc(-c2ccc(Cl)cc2)cc1 (configuration not stated)	–	-2.65% (inactive)
CCC(=O)N1CCCC1(C)C(=O)Nc1ccc2c(c1)CCN2C(C)=O (configuration not stated)	–	18% (inactive)
CC(C)(C)Cc1c(C2CCCCC2)nc2ccc(Br)cn12	–	-20.5% (inactive)
COc1cccc(NC(=O)CN(C)C(=O)c2cc(Cl)nc3ccccc23)c1	–	-3.44% (inactive)
CCn1c(SCc2ccccc2)nc2cc(OC)c(OC)cc2c1=O	–	-15.2% (inactive)
Cc1ccccc1OCC(=O)Nc1ccc(N2CCN(C(=O)C(C)C)CC2)c(Cl)c1	13 µM (active)	–
COc1cccc(NC(=O)Nc2ccc(F)cc2)c1	–	-0.348% (inactive)
CCc1ccc(OC2(C)CCN(CCOc3ccc(C)cc3)C2)cc1 (configuration not stated)	–	0% (inactive)
O=C(O)c1ccccc1Cc1ccc(F)c2ccccc12	–	4.06% (inactive)
O=C1c2ccccc2-c2ccccc2NC1O (configuration not stated)	–	1.47% (inactive)
CN1CCn2cnc(C(=O)NCC(=O)OC(C)(C)C)c2C1=O	–	7.32% (inactive)

SMILES	Potency	activity, negative = toxicity
Oc1cc2c(cc1O)CN(C(=S)NCCc1ccc(Cl)cc1)CCC2	39.8 µM (active)	–
O=C1COc2ccc(S(=O)(=O)Nc3ccc(OC(F)(F)F)cc3)cc2N1	–	-1.36% (inactive)
Cc1cc(N)n2nc(-c3ccc(C(C)(C)C)cc3)cc2n1	20.6 µM (active)	–
COc1cccc(/C=N/Nc2cc(C)nc(-c3ccccc3O)n2)c1O	6.51 µM (active)	–
O=[N+]([O-])c1ccc(CN2CC(N3CC=CC3)CS2(=O)=O)cc1 (configuration not stated)	–	2.68% (inactive)
CC(C)c1cc(Cn2c3ccccc3c(=O)n2C(C)Cn2cc(C3CC3)nn2)on1 (configuration not stated)	–	-8.19% (inactive)
COc1ccccc1NC(=O)C1CCCN1S(=O)(=O)c1ccc(Cl)cc1 (configuration not stated)	–	-1.61% (inactive)
CSc1nc(-c2ccccc2)nc(C(Cl)Cl)n1	18.4 µM (active)	–
CCOc1ccc(CCN2C(=O)C(=O)N([C@@H](CC(C)C)CN3CCC[C@H]3CN3C(=O)C(=O)NC[C@@H]3Cc3ccccc3)C[C@@H]2CC(C)C)cc1	–	5.05% (inactive)
Cc1ccc(OCC(=O)Nc2ccc(N3CCN(C(=O)c4ccco4)CC3)cc2)c(C)c1	–	-11.4% (inactive)
COCCNc1nc(NCc2ccc(NC(C)=O)cc2)c2sccc2n1	–	0% (inactive)
COCCSc1nnc(NC(=O)CCS(=O)(=O)Cc2ccccc2)s1	–	-2.55% (inactive)
Nc1nc(NCC2CCCO2)nc(Nc2ccccc2F)c1[N+](=O)[O-] (configuration not stated)	–	6.96% (inactive)
C=CCc1ccc(OCCOc2cccc(/C=N/n3cnnc3)c2)c(OC)c1	–	-2.02% (inactive)
Cc1cc(OCc2ccc(C(=O)Nc3ccc(C(=O)O)cc3)o2)ccc1Cl	23.1 µM (active)	–
Cc1cc2nc(-c3ccc(F)cc3)c(Cc3ccsc3)n2c(C)c1Br	–	-23.9% (inactive)
Cc1ccc(NC(=S)N(CCN2CCCCC2)Cc2ccco2)cc1C	–	-5.58% (inactive)
COc1cccc(C(=O)Nc2nnc(S(=O)(=O)N3CCCCC3)s2)c1	–	-13% (inactive)
C[C@H](CO)N1C[C@H](C)[C@@H](CN(C)S(=O)(=O)c2ccc(Oc3ccccc3)cc2)OCc2cn(nn2)CCCC1=O	–	-12.2% (inactive)
Cc1ccc(-c2csc(-c3cc(C)on3)n2)cc1	–	21.4% (inactive)
